Experimental findings from the supplement of paper PMC9023506 are described below.

Structures can show the parent of a compound that is named as a salt.

For this assay, the system named is Danio rerio larvae (5 dpf). Kind of assay: activity during period 15 (no stimuli), difference vs DMSO (percentage points (treated minus DMSO)); higher = more of the behaviour than the DMSO vehicle control. Particulars: 10 µM; exposure time: 3 h pre-incubation + 3 h imaging. Here is the method:
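5-dpf wild-type zebrafish larvae were imaged in 96-well plates. They were treated with 190 Tocris FDA-approved drugs at 10 µM (1 µl/ml DMSO) for 3 h before and 3 h during imaging at 28.5 °C, 48 larvae per drug. Automated image analysis gave % time moving and optomotor responses. Values are drug group mean minus DMSO vehicle mean (n=844), in percentage points, for 10 behaviours.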
With `CCCCc1nc(Cl)c(CO)n1Cc1ccc(-c2ccccc2-c2nnn[nH]2)cc1` [Losartan potassium], the “activity during period 15” value was 3.67.

Turning to `CCCCCCCCc1ccc(CCC(N)(CO)CO)cc1`, the “activity during period 15” value was -23.3.

Take `CCOc1nc2cccc(C(=O)O)c2n1Cc1ccc(-c2ccccc2-c2noc(=O)[nH]2)cc1` [Azilsartan]: the “activity during period 15” value was 3.86.

As for `CCCCC(=O)N(Cc1ccc(-c2ccccc2-c2nnn[nH]2)cc1)[C@H](C(=O)O)C(C)C` [Valsartan], the “activity during period 15” value worked out at 9.35.

Take `NS(=O)(=O)c1cc(C(=O)O)c(NCc2ccco2)cc1Cl` [Furosemide]: the “activity during period 15” value worked out at 9.33.

As for `Nc1nc(F)nc2c1ncn2[C@@H]1O[C@H](CO)[C@@H](O)[C@@H]1O` [Fludarabine], the “activity during period 15” value is -6.57.

Turning to `CCN(Cc1ccncc1)C(=O)C(CO)c1ccccc1` (stereo not given) [Tropicamide], the “activity during period 15” value came to 6.31.

`CN1CCC[C@@H]1Cc1c[nH]c2ccc(CCS(=O)(=O)c3ccccc3)cc12` [Eletriptan hydrobromide]: the “activity during period 15” value was -0.424.

For `Cc1ccsc1C(=CCCN1CCC[C@@H](C(=O)O)C1)c1sccc1C` [Tiagabine hydrochloride], the “activity during period 15” value amounted to 10.4.

Take `COc1ccc(Cl)cc1C(=O)NCCc1ccc(S(=O)(=O)NC(=O)NC2CCCCC2)cc1` [Glibenclamide]: the “activity during period 15” value is -4.16.

In the case of `COc1cc2nc(N3CCN(C(=O)C4COc5ccccc5O4)CC3)nc(N)c2cc1OC` (stereo not given) [Doxazosin mesylate], the “activity during period 15” value was -7.81.

As to `O=C(c1ccc(OCCN2CCCCC2)cc1)c1c(-c2ccc(O)cc2)sc2cc(O)ccc12` [Raloxifene hydrochloride], the “activity during period 15” value is -8.58.

On to `COc1cc2nc(N3CCN(C(=O)c4ccco4)CC3)nc(N)c2cc1OC` [Prazosin hydrochloride], for which the “activity during period 15” value came out at 1.78.

For the compound `CC(C)C(=O)Nc1ccc([N+](=O)[O-])c(C(F)(F)F)c1` [Flutamide], the “activity during period 15” value was -0.963.

As for `CNCc1ccc(-c2[nH]c3cc(F)cc4c3c2CCNC4=O)cc1` [Rucaparib camsylate], the “activity during period 15” value was -8.43.

As for `COc1ccc([C@@H]2Sc3ccccc3N(CCN(C)C)C(=O)[C@@H]2OC(C)=O)cc1` [Diltiazem hydrochloride], the “activity during period 15” value was -3.65.

Turning to `CCOc1ccccc1OCCN[C@H](C)Cc1ccc(OC)c(S(N)(=O)=O)c1` [Tamsulosin hydrochloride], the “activity during period 15” value stood at 2.6.

As for `C[C@@H]1C[C@H]2[C@@H]3CCC4=CC(=O)C=C[C@]4(C)[C@@]3(F)[C@@H](O)C[C@]2(C)[C@@]1(O)C(=O)CO` [Dexamethasone], the “activity during period 15” value worked out at 2.91.

Regarding `CCCc1nc2c(C)cc(-c3nc4ccccc4n3C)cc2n1Cc1ccc(-c2ccccc2C(=O)O)cc1` [Telmisartan], the “activity during period 15” value was -7.63.

As to `CCCN(CCC)S(=O)(=O)c1ccc(C(=O)O)cc1` [Probenecid], the “activity during period 15” value was -4.09.

`COc1cc(N)c(Cl)cc1C(=O)NC1CCN(CCCOc2ccc(F)cc2)CC1OC` (stereo not given) [Cisapride]: the “activity during period 15” value is -0.757.

Take `OC(c1cc(C(F)(F)F)nc2c(C(F)(F)F)cccc12)C1CCCCN1` (stereo not given) [Mefloquine hydrochloride]: the “activity during period 15” value was -1.13.

On to `NC(=O)N1c2ccccc2C=Cc2ccccc21` [Carbamazepine], for which the “activity during period 15” value was -0.716.

With `CNC(=O)c1cc(Oc2ccc(NC(=O)Nc3ccc(Cl)c(C(F)(F)F)c3)cc2)ccn1` [Sorafenib], the “activity during period 15” value turned out to be 8.65.

With `NC(=O)c1ncn([C@@H]2O[C@H](CO)[C@@H](O)[C@H]2O)n1` [Ribavirin], the “activity during period 15” value was -3.78.

Consider `COCCc1ccc(OCC(O)CNC(C)C)cc1` (stereo not given) [Metoprolol tartrate], for which the “activity during period 15” value came out at 3.61.

For `O=C(O)CCCc1ccccc1` [Sodium 4-Phenylbutyrate], the “activity during period 15” value was found to be 0.951.

In the case of `CN1CCC[C@@H]1CCO[C@](C)(c1ccccc1)c1ccc(Cl)cc1` [Clemastine fumarate], the “activity during period 15” value was found to be 5.26.

In the case of `C#C[C@]1(O)CC[C@H]2[C@@H]3CCC4=CC(=O)CC[C@@H]4[C@H]3CC[C@@]21CC` [Levonorgestrel], the “activity during period 15” value was -6.07.

In the case of `CCN(CC)CCNC(=O)c1c(C)[nH]c(/C=C2\C(=O)Nc3ccc(F)cc32)c1C` [Sunitinib malate], the “activity during period 15” value is -14.6.

For `NS(=O)(=O)Cc1noc2ccccc12` [Zonisamide], the “activity during period 15” value is -7.11.

Regarding `O=C(O)C[C@H](O)C[C@H](O)/C=C/c1c(C2CC2)nc2ccccc2c1-c1ccc(F)cc1` [Pitavastatin calcium], the “activity during period 15” value was -4.44.

As for `O=c1[nH]c(=O)n([C@H]2C[C@H](O)[C@@H](CO)O2)cc1C(F)(F)F` [Trifluorothymidine], the “activity during period 15” value was -1.33.

On to `CCc1c2c(nc3ccc(OC(=O)N4CCC(N5CCCCC5)CC4)cc13)-c1cc3c(c(=O)n1C2)COC(=O)[C@]3(O)CC`, for which the “activity during period 15” value was -8.3.

For the compound `CC(C)(C#N)c1cc(Cn2cncn2)cc(C(C)(C)C#N)c1` [Anastrozole], the “activity during period 15” value is 2.84.

As to `Nc1ncn([C@H]2C[C@H](O)[C@@H](CO)O2)c(=O)n1` [Decitabine], the “activity during period 15” value worked out at 1.76.

For `Cc1nnc(C(C)C)n1C1C[C@H]2CC[C@@H](C1)N2CC[C@H](NC(=O)C1CCC(F)(F)CC1)c1ccccc1` (stereo in doubt) [Maraviroc], the “activity during period 15” value was -3.11.

For the compound `Nc1ncn([C@@H]2O[C@H](CO)[C@@H](O)[C@H]2O)c(=O)n1` [5-Azacytidine], the “activity during period 15” value came out at 1.42.

Turning to `C[C@]12CC[C@@H]3c4ccc(O)cc4C[C@@H](CCCCCCCCC[S+]([O-])CCCC(F)(F)C(F)(F)F)[C@H]3[C@@H]1CC[C@@H]2O` (stereo not given in full), the “activity during period 15” value turned out to be 4.53.

`CCCN(CCc1cccs1)[C@H]1CCc2c(O)cccc2C1` [Rotigotine hydrochloride]: the “activity during period 15” value is -35.4.
